The list is not random: actives were taken first. Their share in the collection is about 8.1%.
Hedgehog inh: Hedgehog pathway signaling inhibitors, primary screen, luminescence, Shh-LIGHT2 cells, Gli-luciferase; AID 2313, 2010; actives 2.1% (n = 22,000); Shh-LIGHT2 Gli-luciferase reporter, 30 h; inhibition, % (test concentration not listed);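 active = mean inhibition across valid replicates above about 65%, limit read from the data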;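 note: pathway switched on by Shh-conditioned medium diluted 1 in 25 in low serum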
MITF inhib: inhibitors of MITF, primary screen, MITF inhibitor project, cell-based, luminescence; TRPM1 promoter luciferase, 24 h; inhibition, % (no concentration beside the values); actives 0.28% (n = 37,000); AID 2240, 2010; in the data active = inhibition above about 85%;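 note: human melanocyte line stably carrying TRPM1 promoter luciferase reporter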
PD-1 reversal: activators reversing PD-1 mediated T-cell inhibition, primary screen, luminescence, primary human CD4 T cells, PD-L1 beads; CellTiter-Glo 96 h; 29,000 tested, under 10 active; activation, % (test concentration not listed); AID 2316, 2010; call rule not given here;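 note: 0% = median vehicle wells and 100% = positive control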
NOMO-1 viab: NOMO-1 AML cell viability reduction, primary screen, STK33 inhibitor project, CellTiter-Glo luminescence; NOMO-1 AML viability, 72 h; inhibition, % (no concentration beside the values); actives 7.5% (n = 37,000); AID 2330, 2010; in the data active = inhibition above about 80%
The depositor's hits bear a star; ? = inconclusive; . = no result shown; ! = not active in a repeat.

SMILES	Hedgehog inh	MITF inhib	PD-1 reversal	NOMO-1 viab
COc1cc(NC(=O)COc2cc(C)c(Cl)c(C)c2)c(C(=O)O)cc1OC	.	-14	1	-1
C[C@@H]1CN([C@H](C)CO)C(=O)Cc2cc(NC(=O)Nc3ccc(C(F)(F)F)cc3)ccc2O[C@@H]1CN(C)Cc1ccc(Oc2ccccc2)cc1	54	-1	-10	115*
CC(C)=CCCC1(C)C=Cc2c(c(C)cc3c2[nH]c2cc(O)ccc23)O1 (centres undefined)	26	-13	-3	108*
NC(=NCc1ccccc1)NC(=O)c1nc(Cl)c(N)nc1N	69*!	9	2	91*!
Cc1ccc(N(C(C)C(=O)Nc2ccccc2Br)S(C)(=O)=O)cc1C (centres undefined)	.	-6	3	20
C[C@H]1CN([C@@H](C)CO)C(=O)Cc2cc(NC(=O)Nc3cccc4ccccc34)ccc2O[C@H]1CN(C)Cc1ccc(C(F)(F)F)cc1	-41	20	-2	106*
COc1c(OC)c(O)c2c(=O)cc(-c3ccc(O)cc3)oc2c1OC	-29	-40	-2	115*
COC(=O)c1c(-c2ccccc2)csc1NC(=O)C1CCCCC1C(=O)O (centres undefined)	.	-53	0	-1
C[C@H]1CN([C@@H](C)CO)C(=O)c2cc(NS(=O)(=O)c3ccc(Cl)cc3)ccc2O[C@@H]1CN(C)Cc1ccc(-c2ccccc2)cc1	.	-4	.	38
O=C(c1ccccc1)c1ccc2nc(-c3cccc(NC(=O)C4CCCO4)c3)[nH]c2c1 (centres undefined)	.	-45	0	100*
Clc1ccccc1/C=C/C=Nc1ccc(N2CCOCC2)cc1	27	-50	0	122*
NC(=O)c1ccc(N2CCN(C(c3ccccc3)c3ccccc3)CC2)nc1	37	-19	-3	109*
C[C@@H]1CN([C@H](C)CO)C(=O)Cc2cc(NC(=O)Nc3ccccc3)ccc2O[C@H]1CN(C)Cc1ccc(Oc2ccccc2)cc1	-3	6	3	72
Nc1ncnc2c1c(I)cn2C1OC(CO)C(O)C1O (centres undefined)	44	88*	.	114*
NCCCCCCNS(=O)(=O)c1cccc2ccccc12	31	-2	2	84*
C/C=C/C/C=C/CCC(=O)[C@H]1O[C@H]1C(N)=O	78*	101*	.	114*
C[C@H](CO)N1C[C@H](C)[C@@H](CN(C)Cc2ccc3c(c2)OCO3)Oc2c(NC(=O)Nc3cccc4ccccc34)cccc2C1=O	25	18	.	?
c1ccc(N=C(Nc2ccccc2)Nc2ccccc2)cc1	-24	-8	-1	89*
C[C@H]1CN([C@@H](C)CO)C(=O)Cc2cc(NC(=O)Nc3cccc4ccccc34)ccc2O[C@@H]1CN(C)Cc1ccc(C(=O)O)cc1	-22	3	3	3
Cc1noc(C)c1S(=O)(=O)Nc1cccc2c1O[C@H](CN(C)Cc1ccc(C(=O)O)cc1)[C@@H](C)CN([C@H](C)CO)C2=O	-20	0	1	-6
O=Nc1c(O)n(CC(=O)Nc2ccccc2)c2ccccc12	-38	-23	0	16
C[C@@H]1CCCCO[C@H](CN(C)S(=O)(=O)c2cccs2)[C@@H](C)CN([C@H](C)CO)C(=O)c2cc(NC(=O)Nc3ccc(C(F)(F)F)cc3)ccc2O1	-36	10	-3	90*
O=C(Nc1ccccc1C(=O)O)c1cccc(S(=O)(=O)Nc2cccc(Br)c2)c1	.	8	.	-5
C[C@H]1CN([C@@H](C)CO)C(=O)c2cccc(NC(=O)Nc3ccc4c(c3)OCO4)c2O[C@H]1CN(C)S(=O)(=O)c1ccc(Cl)cc1	107*	8	-4	92*
C[C@H](CO)N1C[C@H](C)[C@@H](CN(C)Cc2ccc3c(c2)OCO3)Oc2ccc(NC(=O)CCCCCC(=O)Nc3ccccc3N)cc2C1=O	.	-4	1	-19
SMILES	Hedgehog inh	MITF inhib	PD-1 reversal	NOMO-1 viab
C[C@@H]1CN([C@@H](C)CO)C(=O)c2cccc(NC(=O)Nc3ccccc3)c2O[C@@H]1CN(C)C(=O)Nc1cccc2ccccc12	?	-6	1	106*
CN1CCN(c2ncc3c(=S)[nH]c(=S)[nH]c3n2)CC1	-5	4	0	5
C[C@@H]1CN([C@@H](C)CO)C(=O)c2cccc(NC(=O)Nc3ccc4c(c3)OCO4)c2O[C@H]1CN(C)Cc1ccc(Cl)c(Cl)c1	12	41	-7	102*
Nc1c(N2CCOCC2)c2ccccc2oc1=O	.	11	0	23
Cc1ccccc1-c1nnc(SCC(=O)Nc2sc3c(c2C#N)CCCC3)n1C	.	12	1	17
C[C@@H]1CN([C@H](C)CO)C(=O)c2cc(NC(=O)Cc3cn(C)c4ccccc34)ccc2O[C@H]1CN(C)Cc1ccc(C(F)(F)F)cc1	.	13	1	31
O=C(NC1CCCCC1)c1c(NC(=O)c2cc(-c3cccnc3)nc3ccccc23)sc2c1CCC2	.	4	.	35
C[C@@H]1CN([C@H](C)CO)C(=O)c2cccc(NC(=O)Nc3ccc(C(F)(F)F)cc3)c2O[C@@H]1CN(C)S(=O)(=O)c1ccc(Cl)cc1	4	66	-7	117*
CSc1ccccc1NC(=O)c1cnn2c(C(F)(F)F)cc(-c3ccco3)nc12	?	-10	-2	38
COc1ccc(CN(C)C[C@@H]2Oc3ccc(NC(=O)CCCCCC(=O)Nc4ccccc4N)cc3CC(=O)N([C@H](C)CO)C[C@@H]2C)cc1	.	11	-2	124*
COc1ccc(NC(=O)Nc2cccc3c2O[C@H](CN(C)Cc2ccccc2)[C@@H](C)CN([C@@H](C)CO)C3=O)cc1	-32	-15	-2	63
C[C@@H]1CCCCO[C@@H](CN(C)C(=O)Nc2ccc(C(F)(F)F)cc2)[C@@H](C)CN([C@H](C)CO)C(=O)c2cc(NS(=O)(=O)c3ccccc3)ccc2O1	?	24	.	73
CCOC(=O)CSc1nc(-c2ccccc2)nc2sc3c(c12)CCCC3	.	-66	-3	10
Cc1ccc(-c2noc(CCC(=O)NC(C)(C)C)n2)cc1	.	-76	2	18
CNS(=O)(=O)c1cc(-c2nnc(Nc3ccc(NC(C)=O)cc3)c3ccccc23)ccc1C	.	-6	5	3
Cc1ccc(O)c(C2=Nc3ccccc3N=C(C(F)(F)F)C2)c1	-56	19	-21	89*
C[C@@H]1CN([C@@H](C)CO)C(=O)c2cccc(NC(=O)Nc3ccc(C(F)(F)F)cc3)c2O[C@H]1CN(C)Cc1ccc(Cl)c(Cl)c1	-43	32	-3	107*
CCOc1ccc(NC(=O)c2c(NC(=O)CN(C)C)sc3c2CCC3)cc1	.	-22	-5	10
CCc1ccc(NS(=O)(=O)c2ccc(OC)cc2)cc1	-17	16	3	113*
Cc1ccnc(SCc2cccc(C(=O)O)c2)n1	.	-11	.	1
COc1ccc(NC(=O)N(C)C[C@H]2Oc3c(NC(=O)Nc4ccc(C(F)(F)F)cc4)cccc3C(=O)N([C@@H](C)CO)C[C@H]2C)cc1	21	7	-2	88*
N#CC(C(=O)c1cccs1)=C1SCCCS1	-22	-56	0	39
C[C@H]1CN([C@@H](C)CO)C(=O)c2cc(NC(=O)Nc3ccc(C(F)(F)F)cc3)ccc2O[C@@H]1CN(C)C(=O)Nc1ccc(F)cc1	-9	8	-3	14
O=C(Nc1sc2c(c1C(=O)NCc1ccco1)CCCC2)c1ccc([N+](=O)[O-])cc1	.	12	1	15
